Measurements as given in PubChem BioAssay.
The source made the active and inactive calls. Unless noted, the rule behind the calls is not given here.

Tests used:
[1] = test system: Wnt5a (protein binding on small-molecule microarray); assay: small molecules binding Wnt5a protein – biophysical, small-molecule microarray, 635/667 nm fluorescence, primary screen (AID 1142); settings: 635 nm fluorescence, higher = more signal;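 note: fluorescence read at 667 nm with signal to noise per printed feature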
[2] = ATP-based viability of Huh7 replicon cells – cell-based, CellTiter-Glo luminescence, basal, 48 h, cytotoxicity control for HCV replication inhibitor project, primary screen (AID 1143); settings: higher = more signal, called active from +8 up or from −8 down;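 note: Huh7 hepatoma cells carrying a hepatitis C replication reporter with no stimulus; test concentration not given here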
[3] = Pseudomonas biofilm growth suppression – PAO1 strain, BacTiter-Glo luminescence, LB-PBS, primary screen (AID 1144); settings: P. aeruginosa PAO1 biofilm, 12 h, higher = more signal
[4] = basal CRE-LacZ reporter activity in PC12 – cell-based, unstimulated, primary screen (AID 1145); settings: no forskolin, luminescence, 4.5 h, higher = more signal, called active from +8 up or from −8 down
[5] = forskolin-driven CRE-LacZ activity in PC12 – cell-based, CRE-LacZ reporter, forskolin-stimulated, primary screen (AID 1146); settings: luminescence, 4.5 h, higher = more signal, called active from +8 up or from −8 down;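 note: PC12 cells with 6xCRE LacZ reporter stimulated by forskolin 10 µM; beta-galactosidase reporter signal reflecting CREB driven transcription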
[6] = molecular target: Streptavidin (Streptomyces avidinii) (UniProt P22629); assay: compounds binding control protein streptavidin – biophysical, small-molecule microarray, 635/667 nm fluorescence, artefact control for SMM compound annotation, primary screen (AID 1147); settings: higher = more signal;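 note: signal reflects streptavidin binding to arrayed compounds as a control protein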
[7] = probe aInhba binding on compound microarray – biochemical, small-molecule microarray, 635/667 nm fluorescence, primary screen (AID 1148); settings: higher = more signal;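 note: score merges 667nm spot fluorescence with signal-to-noise for antibody binding to printed compounds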
Torsin-1A (Homo sapiens) [8] = molecular target: Torsin-1A (Homo sapiens) (UniProt O14656); assay: TOR1A wild-type binding on microarray – cell lysate, small-molecule microarray, lysate, 635/667 nm, primary screen (AID 1149); settings: COS7 hTOR1A-WT lysate, 635 nm fluorescence, higher = more signal
Torsin-1A (Homo sapiens) [9] = molecular target: Torsin-1A (Homo sapiens) (UniProt O14656); assay: torsin A mutant lysate binding on microarrays – cell lysate, small-molecule microarray, COS7 lysate, 635/667 nm fluorescence, primary screen (AID 1150); settings: COS7 hTOR1A mutant lysate, 635 nm fluorescence, higher = more signal;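 note: score pools 667 nm emission and signal to noise measuring lysate protein binding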
[10] = test system: Sonic hedgehog protein (Shh); assay: Sonic hedgehog microarray binding compounds – biochemical, small-molecule microarray, 635/667 nm fluorescence, primary screen (AID 1151); settings: 635 nm fluorescence, higher = more signal;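 note: Shh protein binding to compounds spotted on small-molecule microarray slides; score combines spot fluorescence intensity with signal-to-noise across triplicate slides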
[11] = optical density shifts of acrAB sulA E. coli – strain DRC41, OD650, 48 h, E. coli filamentation inducer project, primary screen (AID 1152); settings: higher = more signal, called active from +8 up or from −8 down;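 note: E. coli MC1000 strain DRC41 lacking acrAB efflux pump and sulA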
[12] = probe aLefty1 binding on compound microarray – biochemical, small-molecule microarray, 635/667 nm fluorescence, primary screen (AID 1153); settings: higher = more signal;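 note: score merges spot fluorescence with signal-to-noise ratio from the scanned slide images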
[13] = plasmodial surface anion channel blockers, osmotic lysis – cell-based, P. falciparum Indochina, OD700, 1 h, primary screen (AID 1154); settings: P. falciparum Indochina infected RBC osmotic lysis, higher = more signal, called active from +8 up or from −8 down
[14] = plasmodial surface anion channel blockers, osmotic lysis – cell-based, P. falciparum Indochina, OD700, 2 h, primary screen (AID 1155);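 note: lysis reports solute entry through the parasite surface anion channel PSAC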; settings: P. falciparum Indochina infected erythrocytes, higher = more signal, called active from +8 up or from −8 down
[15] = changes in parasitized red cell lysis, either direction – P. falciparum Indochina, OD700, 3 h, PSAC antagonist project, primary screen (AID 1156); settings: P. falciparum-infected erythrocytes, osmotic lysis, higher = more signal, called active from +8 up or from −8 down
[16] = plasmodial surface anion channel blockers, osmotic lysis – cell-based, P. falciparum Indochina, OD700, 18 h, primary screen (AID 1157); settings: P. falciparum Indochina infected erythrocytes, osmotic lysis OD700, 18 h; higher = more signal, called active from +8 up or from −8 down
[17] = S6 kinase pathway phospho-S6 level changes – cell-based, A549, cytoblot, luminescence, serum-stimulated, primary screen (AID 1158); settings: 5 h, higher = more signal;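 note: serum-stimulated A549 lung adenocarcinoma cells; signal is phosphorylated S6 detected by cytoblot immunostaining with HRP secondary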
[18] = molecular target: NADPH oxidase 2 (Homo sapiens) (UniProt P04839); assay: compounds shifting NOX2 Amplex Red fluorescence – cell-based, HEK293-NOX2, PMA-stimulated, NOX inhibitor project, primary screen (AID 1159); settings: 45 min, higher = more signal, called active from +8 up or from −8 down; note: test concentration not given here
[19] = molecular target: NADPH oxidase 4 (Homo sapiens) (UniProt Q9NPH5); assay: compounds shifting NOX4 Amplex Red fluorescence – cell-based, HEK293-NOX4, tetracycline-induced, NOX inhibitor project, primary screen (AID 1160); settings: HEK293-NOX4, Amplex Red H2O2 fluorescence, 45 min; higher = more signal, called active from +8 up or from −8 down
[20] = molecular target: NADPH oxidase 5 (Homo sapiens) (UniProt Q96PH1); assay: compounds shifting NOX5 Amplex Red fluorescence – cell-based, HEK293-NOX5, NOX inhibitor project, primary screen (AID 1161); settings: HEK293-NOX5, ionomycin, 45 min, higher = more signal
NADPH oxidase 5 (Homo sapiens), sequence (Q96PH1 whole entry, looked up): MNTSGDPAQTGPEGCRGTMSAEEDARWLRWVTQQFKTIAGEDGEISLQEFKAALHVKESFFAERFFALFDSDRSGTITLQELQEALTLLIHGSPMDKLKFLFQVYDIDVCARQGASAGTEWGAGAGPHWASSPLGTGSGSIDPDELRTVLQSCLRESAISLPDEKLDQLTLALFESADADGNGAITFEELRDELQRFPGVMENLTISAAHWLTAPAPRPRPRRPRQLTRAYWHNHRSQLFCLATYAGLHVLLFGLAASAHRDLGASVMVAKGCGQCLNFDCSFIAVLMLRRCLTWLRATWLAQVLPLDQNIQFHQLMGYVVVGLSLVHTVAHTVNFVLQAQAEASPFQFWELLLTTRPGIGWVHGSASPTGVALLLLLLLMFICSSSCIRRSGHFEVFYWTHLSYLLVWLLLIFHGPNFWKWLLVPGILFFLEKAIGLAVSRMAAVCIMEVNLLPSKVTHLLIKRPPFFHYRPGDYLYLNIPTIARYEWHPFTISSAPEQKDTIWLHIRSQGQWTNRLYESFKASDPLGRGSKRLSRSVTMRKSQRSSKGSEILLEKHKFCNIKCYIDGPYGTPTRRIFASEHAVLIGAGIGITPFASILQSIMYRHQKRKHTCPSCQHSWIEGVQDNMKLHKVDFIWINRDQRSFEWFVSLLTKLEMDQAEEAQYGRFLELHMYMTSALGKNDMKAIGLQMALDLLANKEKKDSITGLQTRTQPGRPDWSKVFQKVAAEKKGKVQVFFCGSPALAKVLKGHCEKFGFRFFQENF

Torsin-1A (Homo sapiens), sequence (O14656 whole entry, looked up): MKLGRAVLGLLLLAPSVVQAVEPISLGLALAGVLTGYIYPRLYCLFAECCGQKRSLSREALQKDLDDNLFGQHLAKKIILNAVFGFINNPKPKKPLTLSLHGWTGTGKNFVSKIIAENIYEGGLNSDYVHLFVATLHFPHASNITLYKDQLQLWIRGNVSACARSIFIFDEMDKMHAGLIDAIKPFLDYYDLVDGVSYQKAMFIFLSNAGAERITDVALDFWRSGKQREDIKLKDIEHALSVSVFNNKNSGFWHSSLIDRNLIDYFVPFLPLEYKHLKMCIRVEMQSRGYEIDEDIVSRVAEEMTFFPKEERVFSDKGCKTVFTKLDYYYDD
NADPH oxidase 4 (Homo sapiens), sequence (Q9NPH5 whole entry, looked up): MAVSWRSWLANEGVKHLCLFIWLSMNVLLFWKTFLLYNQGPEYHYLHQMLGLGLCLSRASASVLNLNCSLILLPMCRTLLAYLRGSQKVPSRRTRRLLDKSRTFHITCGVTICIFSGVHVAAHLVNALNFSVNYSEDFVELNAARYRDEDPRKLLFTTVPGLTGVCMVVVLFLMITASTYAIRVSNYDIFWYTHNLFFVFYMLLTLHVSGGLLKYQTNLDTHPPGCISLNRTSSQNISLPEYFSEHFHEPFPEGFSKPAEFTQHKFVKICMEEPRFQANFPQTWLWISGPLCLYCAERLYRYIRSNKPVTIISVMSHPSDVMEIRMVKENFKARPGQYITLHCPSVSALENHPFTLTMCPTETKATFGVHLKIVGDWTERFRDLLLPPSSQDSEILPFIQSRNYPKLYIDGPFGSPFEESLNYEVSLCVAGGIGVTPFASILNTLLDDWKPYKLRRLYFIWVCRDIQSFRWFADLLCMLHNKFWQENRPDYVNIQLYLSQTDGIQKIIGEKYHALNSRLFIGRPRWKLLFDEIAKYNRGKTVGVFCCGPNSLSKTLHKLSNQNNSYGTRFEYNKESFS
NADPH oxidase 2 (Homo sapiens), sequence (P04839 whole entry, looked up): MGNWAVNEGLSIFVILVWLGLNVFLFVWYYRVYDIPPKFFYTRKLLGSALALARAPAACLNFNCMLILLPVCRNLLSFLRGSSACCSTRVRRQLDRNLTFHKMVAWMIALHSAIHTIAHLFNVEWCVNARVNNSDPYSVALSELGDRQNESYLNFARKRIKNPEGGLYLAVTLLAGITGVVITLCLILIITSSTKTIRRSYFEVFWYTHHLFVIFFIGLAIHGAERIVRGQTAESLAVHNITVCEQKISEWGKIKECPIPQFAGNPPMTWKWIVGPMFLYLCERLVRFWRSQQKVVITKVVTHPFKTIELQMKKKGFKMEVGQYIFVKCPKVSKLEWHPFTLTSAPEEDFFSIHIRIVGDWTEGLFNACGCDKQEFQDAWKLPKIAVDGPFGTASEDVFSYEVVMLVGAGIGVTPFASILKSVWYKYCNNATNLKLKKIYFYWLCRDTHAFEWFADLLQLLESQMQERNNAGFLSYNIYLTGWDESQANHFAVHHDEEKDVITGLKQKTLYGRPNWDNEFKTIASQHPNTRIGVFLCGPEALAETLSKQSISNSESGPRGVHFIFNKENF
Streptavidin (Streptomyces avidinii), sequence (P22629 whole entry, looked up): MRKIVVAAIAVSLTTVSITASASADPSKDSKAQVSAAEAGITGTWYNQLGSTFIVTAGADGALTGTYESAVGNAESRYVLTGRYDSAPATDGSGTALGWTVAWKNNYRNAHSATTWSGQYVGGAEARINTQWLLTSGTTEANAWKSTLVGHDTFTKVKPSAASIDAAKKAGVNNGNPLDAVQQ

Row | Compound | composite z-score [1] | z-score [2] | z-score [3] | z-score [4] | z-score [5] | composite z-score [6] | composite z-score [7] | composite z-score (Torsin-1A (Homo sapiens) [8]) | composite z-score (Torsin-1A (Homo sapiens) [9]) | composite z-score [10] | z-score [11] | composite z-score [12] | z-score [13] | z-score [14] | z-score [15] | z-score [16] | z-score [17] | z-score [18] | z-score [19] | z-score [20]
1 | CC(C)[C@H](NC(=O)OC(C)(C)C)[C@@H](O)CC(=O)OC(C)(C)C | -0.417 | -0.49 (inactive) | -0.896 (inactive) | 0.293 (inactive) | 0.337 (inactive) | -0.14 | -0.152 | -0.781 | -0.448 | -0.463 | -0.703 (inactive) | -0.0197 | 0.775 (inactive) | 0.269 (inactive) | 0.835 (inactive) | 0.128 (inactive) | 0.242 | 1.33 (inactive) | -1.02 (inactive) | 1.04
2 | CCOC(=O)C[C@H]1[C@H](OC(=O)c2cc3ccccc3oc2=O)[C@@H](NC(=O)c2ccc3ccccc3n2)c2cc(OCCCO)ccc2N1C(=O)c1ccccc1 | 0.537 | -2.98 (inactive) | 0.287 (inactive) | 11.9 (active) | 0.576 (inactive) | 0.28 | 0.0345 | 0.354 | 1.37 | 0.574 | 0.571 (inactive) | 0.0793 | 1.31 (inactive) | -0.639 (inactive) | 0.628 (inactive) | -1.83 (inactive) | 0.63 | -0.253 (inactive) | -0.654 (inactive) | 0.86
3 | CO[C@H]1COC(=O)[C@@H]2CCCN2C(=O)[C@@H](C)COC(=O)CC=C[C@@H]1C | 0.055 | 0.321 (inactive) | -0.556 (inactive) | -0.892 (inactive) | -0.0307 (inactive) | 0.457 | -0.0136 | 1.24 | 0.219 | 2.14 | 0.737 (inactive) | -0.198 | 0.464 (inactive) | 0.279 (inactive) | 0.61 (inactive) | 0.27 (inactive) | -0.552 | -0.281 (inactive) | 0.0546 (inactive) | -0.48
4 | CO[C@@H]1COC(=O)CC=C[C@@H](C)[C@@H]2C=C[C@H](O)[C@@H](COC(=O)CCC[C@H]1C)O2 | 0.0796 | -0.493 (inactive) | 0.0169 (inactive) | -2.36 (inactive) | -1.91 (inactive) | 1.35 | -0.118 | 0.858 | 1.6 | 1.55 | -0.457 (inactive) | 0.425 | -0.977 (inactive) | -1.66 (inactive) | -0.184 (inactive) | -2.26 (inactive) | 0.49 | -0.521 (inactive) | 0.319 (inactive) | 0.312
5 | CC(C)c1ccc(NN2C(C(O)c3ccc4c(c3)OCO4)C=CC3C(=O)N(c4ccccc4)C(=O)C32)cc1 (stereo not given) | 0.268 | -0.0997 (inactive) | -0.505 (inactive) | 0.629 (inactive) | -0.0824 (inactive) | 2.14 | 0.125 | -0.0945 | 1.04 | 0.397 | -0.481 (inactive) | -0.0593 | 1.76 (inactive) | 1 (inactive) | 0.126 (inactive) | 0.778 (inactive) | -0.467 | -0.488 (inactive) | -0.912 (inactive) | -0.752
6 | CCOC(=O)[C@H](Cc1ccccc1)NC(=O)CCC1CC(OC(=O)NCCc2ccc(F)cc2)CC2(CCCC(COC(=O)NCC(c3ccccc3)c3ccccc3)O2)O1 (stereo not given in full) | 0.0879 | -0.792 (inactive) | 0.338 (inactive) | 0.286 (inactive) | 1.23 (inactive) | 0.388 | -0.248 | -0.0715 | 0.656 | 0.719 | -0.455 (inactive) | -0.144 | 14.2 (active) | 4.68 (inactive) | -0.261 (inactive) | 0.688 (inactive) | -0.058 | 0.0978 (inactive) | -0.136 (inactive) | -0.234
7 | Cc1ccc(S[C@]2(C(=O)O)CC(=O)N(Cc3ccccc3)[C@@H]2c2ccc(CO)cc2I)cc1 | -0.405 | -1.32 (inactive) | 0.116 (inactive) | 1.97 (inactive) | 1.63 (inactive) | 0.556 | -0.0963 | -0.995 | -0.604 | -0.41 | -0.308 (inactive) | 0.157 | 13.9 (active) | 2.07 (inactive) | 1.47 (inactive) | 0.842 (inactive) | -0.31 | 1.71 (inactive) | -2.26 (inactive) | 0.38
8 | C#C[C@@H](CC)O[Si](C#Cc1ccc(Oc2ccccc2)cc1)(C(C)C)C(C)C | 0.142 | -0.533 (inactive) | 0.159 (inactive) | -0.738 (inactive) | 0.0319 (inactive) | -0.149 | -0.0736 | 0.293 | 0.321 | 0.486 | -0.49 (inactive) | 0.0404 | 0.788 (inactive) | 1.4 (inactive) | -1.4 (inactive) | 0.335 (inactive) | -0.724 | 0.278 (inactive) | -0.366 (inactive) | -1.51
9 | COCC(=C=CC[C@@H](O)c1ccccc1OCCO)CCO | 0.0554 | 0.0309 (inactive) | -0.118 (inactive) | 0.914 (inactive) | -0.732 (inactive) | -0.174 | -0.0074 | 0.635 | 0.518 | 0.156 | 0.825 (inactive) | -0.0501 | 2.69 (inactive) | -0.0233 (inactive) | 0.454 (inactive) | 0.16 (inactive) | 0.613 | 1.64 (inactive) | 0.992 (inactive) | -0.132
